PubChem BioAssay (NCATS)
Results filed as inconclusive are left out. Active and inactive are the calls of the source. Unless noted, the call rests on the fitted dose curve; in most records, active means well fitted curve in the direction sought with a large enough effect; inconclusive means small, poorly fitted or top-dose-only effect, or another doubt; inactive means no such curve, though single readings can be large; an effect the other way counts as inactive or inconclusive.

Experiments:
[1] = biological target: Lysosomal acid glucosylceramidase (Homo sapiens) (UniProt P04062); test: Glucocerebrosidase-p2 (AID 348; in the data active means potency below about 10 µM; further: potency means the concentration at half of the fitted maximal effect); conditions: purified GBA, blue fluorogenic substrate, 40 min
In short: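 Compounds titrated from 0.6 nM upwards against 0.2 nM enzyme in pH 5.9 citric acid/KH2PO4, taurocholate, tween-20; blue fluorogenic substrate 80 uM, 40 min room temperature, stopped and read Ex 365/Em 440 for AC50.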

[2] = AP1 Signaling Pathway (AID 357; active means well fitted curve in either direction with a large enough effect, not every such curve was filed as active; further: on the % scale 0 is the no-effect control and ±100 the full control effect); conditions: ME-180 AP-1-bla reporter, EGF-induced, beta-lactamase ratio, 5 h; at 7.69 µM (top of the series) unless noted
In short: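 ME-180 cells with beta-lactamase reporter under AP-1 response element, stimulated with EC50 EGF; compounds tested in titration series, 5 h at 37 °C. CCF4 substrate added 2.5 h at room temperature; 460/530 nm emission ratio gave %activity and AC50.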

[3] = NFAT Signaling Pathway (AID 444; active means well fitted curve in either direction with a large enough effect, not every such curve was filed as active;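 further: carbachol stimulus at about its EC50 of 1 µM final; on the % scale 0 is the no-effect control and ±100 the full control effect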); conditions: Jurkat NFAT-bla M1, carbachol, beta-lactamase ratio, 5 h; at 7.69 µM (top of the series) unless noted
In short: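 Jurkat cells carrying an NFAT-driven β-lactamase reporter and co-transfected muscarinic M1 receptor were treated with compound plus carbachol (1 uM final, an EC50 level) for 5 h at 37 °C. CCF4 loading followed for 1 h at RT; 460/530 nm ratio gave %activity.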

[4] = Stat Signaling Pathway (AID 446; active means well fitted curve in either direction with a large enough effect, not every such curve was filed as active;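 further: ME-180 cervical cancer cells given 40 pM IL-6 alongside compound; SIE-controlled beta-lactamase reporter measured as 460/530 nm FRET emission ratio; on the % scale 0 is the no-effect control and ±100 the full control effect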); conditions: ME-180 SIE beta-lactamase reporter, IL-6 stimulated, 5 h; at 7.69 µM (top of the series) unless noted
In short: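 ME-180 SIE-bla cells; overnight plating; cpd + IL-6 40 pM, 5 h, 37 C; LiveBLAzer 2.5 h RT; 460/530 nm emission ratio. Normalized to 300 pM IL-6 and 125 nM JAK inhibitor controls.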

[5] = biological target: Glucocorticoid receptor (Homo sapiens) (UniProt P04150); test: GR-GFP Redistribution (AID 450;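 active means compounds whose dose series gives a full or clear partial fitted curve of increased nuclear translocation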; further: potency means the concentration at half of the fitted maximal effect); conditions: U2OS GR-GFP nuclear translocation, laser cytometry, 2 h
[6] = biological target: Glucocorticoid receptor (Homo sapiens) (UniProt P04150); test: GR-EFC Redistribution (AID 451; calls by dose curve; further: potency means the concentration at half of the fitted maximal effect); conditions: CHO-K1 GR-EFC translocation, beta-gal luminescence, 2 h
In short: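 CHO-K1 cells stably expressing nuclear-localized β-gal enzyme acceptor and GR fused C-terminally to the enzyme donor fragment; ligand-driven nuclear translocation restores β-gal by complementation. Compounds titrated up to 46 uM final, 2 h at 37 °C; luminescence read.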

[7] = biological target: Mitogen-activated protein kinase 10 (Mus musculus) (UniProt Q61831); test: JNK3 AlphaScreen Assay (AID 530; active means well fitted curve in either direction with a large enough effect, not every such curve was filed as active;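 further: kinase came from lysate of stimulated human HepG2 cells; signal reports phosphorylation of biotinylated GST-cJun 1-79 at Ser73 with 10 µM ATP; on the % scale 0 is the no-effect control and ±100 the full control effect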); conditions: JNK3 lysate, c-Jun phosphorylation; series mostly up to 57.1 µM
In short: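 Inhibitors reduce antibody binding to phosphorylated biotin-cJun, lowering AlphaScreen luminescence. Lysates from HepG2 cells pre-activated by IL-1beta plus TNF-alpha supplied JNK3; compounds were titrated.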

[8] = biological target: 3',5'-cyclic-AMP phosphodiesterase 4B (Homo sapiens) (UniProt Q07343); test: qHTS Assay for Inhibitors of PDE-IV (AID 607; active means well fitted activation curve with a large enough effect in the main read-out, with a control signal flat, not every such curve was filed as active; further: % of control where 0% means no effect); conditions: HEK293 ACTOne CNG channel cells, membrane potential fluorescence; series mostly up to 22.9 µM
In short: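 ACTOne HEK293 cells carry a modified cAMP-gated CNG channel and express endogenous PDE4; plated 1000 cells/well, compounds up to 22.9 uM final. Membrane-potential dye fluorescence (ex 535/em 590) was read; parental cells received 10 uM forskolin + 100 uM RO 20-1724.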

[9] = biological target: Dual specificity protein kinase CLK4 (Homo sapiens) (UniProt Q9HAZ1); test: qHTS Assay for Inhibitors of CDC-like Kinase 4 (ADP-Glo Assay) (AID 1771); conditions: recombinant CLK4, ADP-Glo luminescence; series mostly up to 80 µM; further: nearly all actives have a fitted effect of over 70% in size; further: potency means the concentration at half of the fitted maximal effect
In short: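 25 nM Clk4 with 100 uM RS repeat peptide and 1 uM ATP (final) in buffer with 2 mM MgCl2, 0.5 mM EGTA, 2.5 mM DTT, 0.01% Triton X-100; 1 h at room temperature; ADP-Glo luminescence for ADP formed.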

[10] = biological target: Ubiquitin carboxyl-terminal hydrolase 1 (Homo sapiens) (UniProt O94782); test: Inhibitors of USP1/UAF1: Pilot qHTS (AID 504865); conditions: purified USP1/UAF1, Ub-rhodamine cleavage fluorescence; series mostly up to 54.9 µM;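 further: rhodamine fluorescence freed from ubiquitin-rhodamine substrate followed over time; top concentration of the series differs between compounds; on the % scale 0 is the no-effect control and ±100 the full control effect; nearly all actives have a fitted effect of over 35% in size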
In short: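 In 50mM HEPES pH 7.8 containing 0.5mM EDTA, 1mM TCEP, 0.1 mg/ml BSA and 0.01% Tween-20, 1nM USP1/UAF1 is exposed to compound for 15 min, then Ub-Rho (150nM final) is added and fluorescence is read over time.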

[11] = Primary qHTS for small molecule stabilizers of the endoplasmic reticulum resident proteome: Secreted ER Calcium Modulated Protein (SERCaMP) assay (AID 1508630); conditions: SH-SY5Y GLuc-SERCaMP (Gaussia luciferase released on ER calcium loss) secretion, thapsigargin, luminescence; series mostly up to 38.4 µM; further: on the % scale 0 is the no-effect control and ±100 the full control effect
In short: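 GLuc-SERCaMP-expressing SH-SY5Y cells, pretreated 16 h with compound, are challenged with thapsigargin to empty ER calcium stores; after 4 h, coelenterazine is added directly to the medium and luminescence is imaged.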

[12] = biological target: Cytochrome P450 1A2 (Homo sapiens) (UniProt P05177); test: p450-cyp1a2 (AID 410; calls by dose curve; further: potency means the concentration at half of the fitted maximal effect); conditions: recombinant CYP1A2, luciferin-ME demethylation, luminescence; series mostly up to 57 µM
In short: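 20nM CYP1A2 with 100uM Luciferin-ME (at Km) in 100mM KPO4; compound preincubated 10 min, NADPH regeneration added, 60 min at room temperature. Luciferin quantified by luminescence after detection reagent; normalized to 57 uM furafylline.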

[13] = biological target: Cytochrome P450 3A4 (Homo sapiens) (UniProt P08684); test: qHTS Assay for Inhibitors and Substrates of Cytochrome P450 3A4 (AID 884); conditions: recombinant CYP3A4, Luciferin-PPXE luminescence; series mostly up to 57.1 µM; further: nearly all actives have a fitted effect of over 50% in size; further: potency means the concentration at half of the fitted maximal effect
In short: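 20 nM human CYP3A4 with 25 uM Luciferin-PPXE (at KM) in 200 mM KPO4, preincubated 10 min with compound; NADPH regeneration started a 60 min RT reaction. Luciferin detected by luminescence, normalized to 57 uM ketoconazole as full inhibition.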

[14] = biological target: Cytochrome P450 3A4 (Homo sapiens) (UniProt P08684); test: qHTS Assay for Activators of Cytochrome P450 3A4 (AID 885); conditions: recombinant CYP3A4, Luciferin-PPXE luminescence, 60 min; series mostly up to 57.1 µM; further: nearly all actives have a fitted effect of over 65% in size; further: potency means the concentration at half of the fitted maximal effect
In short: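 20nM CYP3A4 + 25uM Luciferin-PPXE (=KM), 200mM KPO4; cpd 10 min RT; NADPH regen, 60 min RT; stop w/ detection buffer, 20 min; luminescence. Normalized to 57 uM ketoconazole.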

[15] = biological target: Dual specificity protein kinase CLK4 (Homo sapiens) (UniProt Q9HAZ1); test: qHTS Assay for Inhibitors of CDC-like Kinase 4 (ADP-FP Assay) (AID 1795); conditions: Transcreener ADP fluorescence polarization; series mostly up to 50 µM;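 further: recombinant human CLK4 phosphorylating RS repeat peptide at 1 µM ATP; on the % scale 0 is the no-effect control and ±100 the full control effect; nearly all actives have a fitted effect of over 60% in size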
In short: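 Clk4 6.25 nM; RS peptide 100 uM; ATP 1 uM; 25 mM Tris pH 7.5, 10 mM MgCl2; 1 h reaction. ADP detected via antibody/orange tracer FP displacement; TG003 positive control.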

[16] = biological target: Cytochrome P450 2C9 (Homo sapiens) (UniProt P11712); test: qHTS Assay for Inhibitors and Substrates of Cytochrome P450 2C9 (AID 883); conditions: recombinant CYP2C9, luciferin-H luminescence, 60 min; series mostly up to 57.1 µM; further: on the % scale 0 is the no-effect control and ±100 the full control effect; nearly all actives have a fitted effect of over 60% in size
In short: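 A luminogenic readout tracked human CYP2C9 (10nM) converting deoxyluciferin (100uM, at KM) in 25mM KPO4 during 60 min at 37C with regenerated NADPH. Values normalized to 57uM sulphaphenazole as complete inhibition.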

[17] = biological target: Cytochrome P450 2C19 (Homo sapiens) (UniProt P33261); test: qHTS Assay for Inhibitors and Substrates of Cytochrome P450 2C19 (AID 899); conditions: recombinant CYP2C19, luciferin-H EGE luminescence; series mostly up to 57.1 µM; further: potency means the concentration at half of the fitted maximal effect; nearly all actives have a fitted effect of over 60% in size
In short: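 NADPH-dependent conversion of Luciferin-H EGE (10uM, at KM) by 5nM enzyme in 50mM KPO4, 60 min at 37C following 10 min compound preincubation. Stopped with luciferin detection buffer; luminescence read after 20 min.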

Sequence of Dual specificity protein kinase CLK4 (Homo sapiens) (Q9HAZ1 whole entry, looked up): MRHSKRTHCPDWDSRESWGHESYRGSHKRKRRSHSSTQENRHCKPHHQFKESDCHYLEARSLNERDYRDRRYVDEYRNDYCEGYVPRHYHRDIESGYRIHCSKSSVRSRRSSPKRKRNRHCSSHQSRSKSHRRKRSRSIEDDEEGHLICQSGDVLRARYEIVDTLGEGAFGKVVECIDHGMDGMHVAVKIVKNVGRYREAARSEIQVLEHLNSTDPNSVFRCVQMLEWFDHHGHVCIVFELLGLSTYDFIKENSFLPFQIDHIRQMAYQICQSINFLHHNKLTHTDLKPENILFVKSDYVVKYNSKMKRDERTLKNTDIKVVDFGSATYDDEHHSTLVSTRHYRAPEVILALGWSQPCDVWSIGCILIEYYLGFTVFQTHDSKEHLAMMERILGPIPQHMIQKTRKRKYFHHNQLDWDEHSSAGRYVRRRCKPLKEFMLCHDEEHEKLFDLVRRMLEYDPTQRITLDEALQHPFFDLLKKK
Sequence of Glucocorticoid receptor (Homo sapiens) (P04150 whole entry, looked up, the tested form may be a part): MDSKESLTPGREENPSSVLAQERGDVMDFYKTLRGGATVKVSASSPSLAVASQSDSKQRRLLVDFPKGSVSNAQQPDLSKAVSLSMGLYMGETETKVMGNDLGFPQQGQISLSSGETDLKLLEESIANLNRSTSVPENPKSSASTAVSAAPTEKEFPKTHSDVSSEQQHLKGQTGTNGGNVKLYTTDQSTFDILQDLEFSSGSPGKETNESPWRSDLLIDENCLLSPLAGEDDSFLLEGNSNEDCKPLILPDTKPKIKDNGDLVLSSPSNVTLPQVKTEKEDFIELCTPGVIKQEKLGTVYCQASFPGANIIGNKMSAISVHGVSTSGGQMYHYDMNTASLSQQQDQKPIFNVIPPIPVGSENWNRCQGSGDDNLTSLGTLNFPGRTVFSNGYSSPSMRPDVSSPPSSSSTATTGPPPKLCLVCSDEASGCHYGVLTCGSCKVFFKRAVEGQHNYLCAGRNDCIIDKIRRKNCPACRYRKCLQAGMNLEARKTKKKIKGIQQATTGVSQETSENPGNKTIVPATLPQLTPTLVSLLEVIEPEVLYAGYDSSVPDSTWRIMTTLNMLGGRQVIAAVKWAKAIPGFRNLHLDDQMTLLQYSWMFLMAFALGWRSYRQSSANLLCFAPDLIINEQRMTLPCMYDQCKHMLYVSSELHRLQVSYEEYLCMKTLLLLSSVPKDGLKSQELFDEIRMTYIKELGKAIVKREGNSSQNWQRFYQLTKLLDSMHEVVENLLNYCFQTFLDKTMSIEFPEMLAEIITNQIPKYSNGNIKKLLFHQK
Sequence of Cytochrome P450 1A2 (Homo sapiens) (P05177 whole entry, looked up): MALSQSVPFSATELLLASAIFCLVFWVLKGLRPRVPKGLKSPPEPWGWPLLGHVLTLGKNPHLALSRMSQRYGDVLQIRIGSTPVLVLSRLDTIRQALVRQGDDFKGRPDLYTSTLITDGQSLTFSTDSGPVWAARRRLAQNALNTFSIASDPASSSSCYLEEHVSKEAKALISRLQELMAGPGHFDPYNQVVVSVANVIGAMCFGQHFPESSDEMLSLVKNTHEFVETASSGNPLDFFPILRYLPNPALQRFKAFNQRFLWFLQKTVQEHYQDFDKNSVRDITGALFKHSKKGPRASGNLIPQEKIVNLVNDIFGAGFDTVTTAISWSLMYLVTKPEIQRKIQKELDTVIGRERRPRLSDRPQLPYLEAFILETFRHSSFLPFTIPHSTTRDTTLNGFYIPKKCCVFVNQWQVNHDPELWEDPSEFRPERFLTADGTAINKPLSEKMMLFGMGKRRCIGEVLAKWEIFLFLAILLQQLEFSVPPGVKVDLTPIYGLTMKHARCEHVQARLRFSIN
Sequence of 3',5'-cyclic-AMP phosphodiesterase 4B (Homo sapiens) (Q07343 whole entry, looked up): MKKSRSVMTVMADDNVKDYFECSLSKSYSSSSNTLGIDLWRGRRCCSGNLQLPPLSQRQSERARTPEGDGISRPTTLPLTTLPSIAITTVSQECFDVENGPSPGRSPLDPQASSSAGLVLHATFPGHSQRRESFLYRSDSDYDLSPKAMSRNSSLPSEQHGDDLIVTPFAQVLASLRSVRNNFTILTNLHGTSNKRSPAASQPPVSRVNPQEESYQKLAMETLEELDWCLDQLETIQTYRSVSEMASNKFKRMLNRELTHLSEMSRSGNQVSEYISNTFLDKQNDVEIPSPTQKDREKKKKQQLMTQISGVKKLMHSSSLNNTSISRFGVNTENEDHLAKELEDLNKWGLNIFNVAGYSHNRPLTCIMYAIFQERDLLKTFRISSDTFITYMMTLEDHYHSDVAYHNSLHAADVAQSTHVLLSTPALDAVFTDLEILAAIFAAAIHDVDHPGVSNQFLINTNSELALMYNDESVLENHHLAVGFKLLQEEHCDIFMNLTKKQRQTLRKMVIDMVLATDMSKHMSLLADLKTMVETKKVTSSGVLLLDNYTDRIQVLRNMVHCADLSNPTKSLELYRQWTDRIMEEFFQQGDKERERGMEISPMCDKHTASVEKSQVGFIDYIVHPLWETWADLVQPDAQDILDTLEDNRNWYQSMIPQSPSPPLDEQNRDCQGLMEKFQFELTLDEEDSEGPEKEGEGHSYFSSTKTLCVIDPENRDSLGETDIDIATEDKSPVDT
Sequence of Ubiquitin carboxyl-terminal hydrolase 1 (Homo sapiens) (O94782 whole entry, looked up): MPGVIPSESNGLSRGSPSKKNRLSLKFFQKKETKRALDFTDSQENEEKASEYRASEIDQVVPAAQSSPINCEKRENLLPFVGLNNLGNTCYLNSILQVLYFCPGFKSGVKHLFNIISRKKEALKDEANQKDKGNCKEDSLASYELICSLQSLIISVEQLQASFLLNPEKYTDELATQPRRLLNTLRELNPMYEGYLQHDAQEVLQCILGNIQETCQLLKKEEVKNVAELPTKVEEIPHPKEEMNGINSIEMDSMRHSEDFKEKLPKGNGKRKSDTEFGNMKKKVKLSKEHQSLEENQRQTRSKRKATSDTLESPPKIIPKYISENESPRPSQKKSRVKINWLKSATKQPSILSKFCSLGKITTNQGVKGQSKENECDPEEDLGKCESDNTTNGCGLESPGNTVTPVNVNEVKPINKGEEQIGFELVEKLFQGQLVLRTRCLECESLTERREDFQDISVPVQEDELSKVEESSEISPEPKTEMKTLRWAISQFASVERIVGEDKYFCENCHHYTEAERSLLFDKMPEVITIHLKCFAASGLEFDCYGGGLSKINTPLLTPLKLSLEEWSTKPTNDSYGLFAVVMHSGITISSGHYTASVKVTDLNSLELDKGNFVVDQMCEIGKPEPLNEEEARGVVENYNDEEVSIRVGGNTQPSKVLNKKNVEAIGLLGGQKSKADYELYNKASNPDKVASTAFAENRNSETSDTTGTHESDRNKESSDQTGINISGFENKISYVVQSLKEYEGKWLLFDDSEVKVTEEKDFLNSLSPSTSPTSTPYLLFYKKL
Sequence of Lysosomal acid glucosylceramidase (Homo sapiens) (P04062 whole entry, looked up): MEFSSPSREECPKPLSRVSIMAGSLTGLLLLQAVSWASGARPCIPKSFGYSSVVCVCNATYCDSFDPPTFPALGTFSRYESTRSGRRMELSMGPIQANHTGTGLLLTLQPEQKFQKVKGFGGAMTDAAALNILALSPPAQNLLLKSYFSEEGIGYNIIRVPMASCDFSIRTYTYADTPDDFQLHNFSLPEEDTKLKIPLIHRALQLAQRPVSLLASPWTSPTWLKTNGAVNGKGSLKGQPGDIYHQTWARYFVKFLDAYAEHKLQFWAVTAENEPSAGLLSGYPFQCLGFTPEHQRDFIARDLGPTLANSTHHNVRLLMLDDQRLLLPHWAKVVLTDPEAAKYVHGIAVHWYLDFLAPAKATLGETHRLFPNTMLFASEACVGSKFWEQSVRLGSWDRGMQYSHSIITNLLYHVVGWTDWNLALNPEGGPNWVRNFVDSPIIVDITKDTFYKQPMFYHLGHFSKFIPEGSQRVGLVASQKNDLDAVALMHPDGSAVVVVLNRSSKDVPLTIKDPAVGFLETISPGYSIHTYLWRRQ
Sequence of Cytochrome P450 3A4 (Homo sapiens) (P08684 whole entry, looked up): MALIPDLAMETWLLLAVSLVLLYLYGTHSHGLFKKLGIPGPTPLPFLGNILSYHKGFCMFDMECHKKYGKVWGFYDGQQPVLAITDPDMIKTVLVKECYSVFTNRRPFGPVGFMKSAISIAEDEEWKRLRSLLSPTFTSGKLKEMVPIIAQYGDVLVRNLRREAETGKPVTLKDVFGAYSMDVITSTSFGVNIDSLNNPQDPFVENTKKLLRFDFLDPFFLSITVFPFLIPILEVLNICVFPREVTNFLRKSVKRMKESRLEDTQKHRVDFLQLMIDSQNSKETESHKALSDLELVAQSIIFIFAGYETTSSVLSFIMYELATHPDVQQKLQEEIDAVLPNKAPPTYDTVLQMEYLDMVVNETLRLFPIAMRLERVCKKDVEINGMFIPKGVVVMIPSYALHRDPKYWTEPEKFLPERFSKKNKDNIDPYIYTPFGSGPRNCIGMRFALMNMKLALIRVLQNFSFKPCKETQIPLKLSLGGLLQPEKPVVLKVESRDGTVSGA
Sequence of Cytochrome P450 2C19 (Homo sapiens) (P33261 whole entry, looked up): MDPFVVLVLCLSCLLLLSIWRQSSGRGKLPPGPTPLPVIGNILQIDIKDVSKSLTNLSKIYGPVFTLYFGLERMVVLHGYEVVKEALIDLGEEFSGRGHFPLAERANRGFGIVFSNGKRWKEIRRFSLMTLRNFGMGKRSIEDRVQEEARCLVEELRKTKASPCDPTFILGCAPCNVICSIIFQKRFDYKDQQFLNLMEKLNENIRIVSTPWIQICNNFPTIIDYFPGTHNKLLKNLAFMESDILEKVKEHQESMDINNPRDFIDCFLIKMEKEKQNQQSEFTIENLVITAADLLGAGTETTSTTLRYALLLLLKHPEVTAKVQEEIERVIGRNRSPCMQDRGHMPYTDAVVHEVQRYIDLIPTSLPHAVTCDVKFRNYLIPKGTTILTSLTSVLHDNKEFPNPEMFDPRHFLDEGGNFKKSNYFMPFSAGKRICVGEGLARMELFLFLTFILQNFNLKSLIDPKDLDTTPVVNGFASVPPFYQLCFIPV

COc1cccc(Cn2c(=O)cnc3cnc(Nc4ccccc4)nc32)c1
active: Potency [9] 2.24 µM
inactive: Potency [1] > 11.4 µM | activity change, negative = inhibition [2] -26.5% | activity change, negative = inhibition [3] 17.1% | activity, negative = inhibition [4] -29.7% | Potency [5] > 46 µM | Potency [6] > 46 µM | Potency [7] | Potency [8] | Potency [10] | outcome [11]

Cc1cnc(CNc2cc(-c3ccccc3C)ncn2)cn1
inactive: Potency [1] > 11.4 µM | activity change, negative = inhibition [2] -5.18% | activity change, negative = inhibition [3] 14% | activity, negative = inhibition [4] 4.06% | Potency [5] > 46 µM | Potency [6] > 46 µM | Potency [7] | Potency [8] | Potency [13] | Potency [15] | Potency [10] | outcome [11]
active: Potency [12] 12.6 µM | Potency [14] 3.16 µM

COc1cccc(Nc2ncc3nc(-c4cc(F)cc(F)c4)c(=O)n(C[C@H]4CCCO4)c3n2)c1
inactive: Potency [1] > 11.4 µM | activity, negative = inhibition [4] -10.3% | Potency [5] > 9.22 µM | Potency [6] > 46 µM | Potency [7] | Potency [8] | Potency [14] | Potency [9] | Potency [15] | Potency [10] | outcome [11]

COc1ccccc1CNc1cc(-c2ccccc2OC)ncn1
active: Potency [12] 2.51 µM | Potency [17] 1.58 µM
inactive: Potency [1] > 11.4 µM | activity change, negative = inhibition [2] -14.2% | activity change, negative = inhibition [3] -2.18% | activity, negative = inhibition [4] -12.6% | Potency [5] > 46 µM | Potency [6] > 46 µM | Potency [7] | Potency [8] | activity change, negative = inhibition [16] 31.3% [at 2.29 µM] | Potency [14] | Potency [15] | Potency [10] | outcome [11]

COc1ccc2[nH]cc(CCNc3ncncc3-c3cccnc3)c2c1
active: Potency [12] 0.316 µM | Potency [13] 0.794 µM | Potency [17] 3.16 µM
inactive: Potency [1] > 11.4 µM | activity change, negative = inhibition [2] 9.96% | activity change, negative = inhibition [3] 3.23% | activity, negative = inhibition [4] 2.25% | Potency [5] > 46 µM | Potency [6] > 46 µM | Potency [7] | Potency [8] | Potency [14] | Potency [15] | Potency [10] | outcome [11]

CNc1nc(-c2ccc(C(=O)N(C)C)cc2)nc2ccccc12
inactive: activity change, negative = inhibition [2] 7.59% | activity change, negative = inhibition [3] 23.4% | activity, negative = inhibition [4] -0.956% | Potency [5] > 46 µM | Potency [6] > 46 µM | Potency [7] | Potency [8] | Potency [10] | outcome [11]
active: Potency [9] 28.2 µM

CN(C)c1ncc2nc(-c3cccs3)c(=O)n(C)c2n1
inactive: Potency [1] > 11.4 µM | activity change, negative = inhibition [2] 1.79% | activity change, negative = inhibition [3] -2.27% | activity, negative = inhibition [4] 23.5% | Potency [5] > 9.22 µM | Potency [6] > 46 µM | Potency [8] | Potency [14] | Potency [9] | Potency [15] | Potency [10] | outcome [11]

CN(Cc1ccco1)c1ncncc1-c1cccnc1
active: Potency [12] 5.01 µM | Potency [13] 2.51 µM
inactive: Potency [1] > 11.4 µM | activity change, negative = inhibition [2] 1.77% | activity change, negative = inhibition [3] -11.4% | activity, negative = inhibition [4] 17.1% | Potency [5] > 46 µM | Potency [6] > 46 µM | Potency [7] | Potency [8] | Potency [14] | Potency [15] | Potency [10] | outcome [11]
